Bioassay records: PubChem, National Center for Advancing Translational Sciences (NCATS)
Only some compounds are listed: those with a hit (about 21% of all), similar ones and a draw of the others.
Pf growth 96h – inhibits malaria parasite growth, 96 h. P. falciparum luciferase reporter growth, 96 h. Potency, µM (highest dose often 28.7 µM), for the others: at the highest dose activity change, negative = inhibition, usual class: inhibitors. actives 6.9% (n = 320,000); note: potency is the fitted concentration of half-maximal effect; % is set by controls: 0 for no effect and ±100 for the full control effect
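P. falciparum expressing integrated firefly luciferase, in erythrocytes at 2% hematocrit, 0.05% parasitemia, incubated with compounds 96 h at 37 C, 5% CO2. Growth inhibition read as loss of luminescence; two-generation exposure targets delayed-death apicoplast inhibitors.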
Pf growth 48h – P. falciparum growth inhibition at 48 hours (one generation); P. falciparum luciferase growth in erythrocytes, 48 h; AID 504832; actives 5.9% (n = 310,000); Potency, µM (highest dose often 28.7 µM), without a hit: top-dose activity change, negative = inhibition, most hits filed as inhibitors; note: potency is the fitted concentration of half-maximal effect; % is set by controls: 0 for no effect and ±100 for the full control effect
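Firefly luciferase activity from engineered P. falciparum reports growth; inhibitors lower the luminescent signal. Cultures contained 2% hematocrit erythrocytes at 0.1% final parasitemia.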
Sm TGR inh – inhibitors of Schistosoma mansoni thioredoxin glutathione reductase | Q962Y6 | purified TGR, DTNB reduction, TNB absorbance 405 nm | Potency, µM (titrated, usually from 114 µM), without a hit: top-dose activity change, negative = inhibition, hits mostly inhibitors | actives 3% (n = 360,000) | AID 485364; note: potency is the fitted concentration of half-maximal effect; % is set by controls: 0 for no effect and ±100 for the full control effect; nearly all actives have a fitted effect of over 60% in size
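First, TGR (20 nM dispensed) and NADPH were mixed with compound. Second, a 15 min room-temperature incubation followed. Third, further NADPH and then DTNB were added to start the reaction. Finally, TNB absorbance was monitored kinetically.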
CHX counter – counter-screen hit for Shiga toxin inhibitors, cycloheximide | cell reporter, cycloheximide protein synthesis inhibition counterscreen | max response, % | actives 12% (n = 300,000); in the data active = max response mostly above about 13%, no sharp cut-off; inactive = mostly below about 14%; note: read at 38.3 µM for the half of the compounds with a filed dose; 0% is about no effect
Shiga toxin inh – Shiga toxin inhibition. Vero cells, Shiga toxin protein synthesis inhibition reporter. inhibition, % at 38.7 µM. actives 9.2% (n = 290,000). AID 2315; in the data active = inhibition mostly above about 28%, no sharp cut-off; inactive = mostly below about 43%; note: 0% is about no effect
NS1 function inh – blocks influenza NS1 protein function | Potency, µM (series often up to 46.1 µM), for inactives: top-dose activity, positive = more growth | actives 0.4% (n = 270,000); calls by dose curve; note: potency is the fitted concentration of half-maximal effect; actives are rising curves; nearly all actives have a fitted effect of over 50% in size
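In this qHTS, NS1 from influenza A is expressed in budding yeast, where it slows growth. Cells are switched from glucose to 2% galactose medium (pH 6.0, -URA), treated with compound, and growth recovery is read at OD600.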
Starred values were filed as active, the others as inactive; i = inactive; ? = inconclusive; nt = no result shown; [ ] = remark or other dose. Unless noted, calls come from the whole dose curve; as a rule, active = well fitted curve in the direction sought with a large enough effect; inconclusive = small, poorly fitted or top-dose-only effect, or another doubt; inactive = no such curve, though single readings can be large; an effect the other way counts as inactive or inconclusive.

SMILES	Pf growth 96h	Pf growth 48h	Sm TGR inh	CHX counter	Shiga toxin inh	NS1 function inh
Cc1c(Cl)cnc(NC(=O)CSc2nnc3ccccn23)c1Cl	nt	51%	0%	22*	84*	10%
Cc1csc(NC(=O)c2ccc(S(=O)(=O)N3CCCC3)cc2)n1	-2%	55%	0%	17*	39	-2%
CCc1cc(-c2n[nH]c(=S)n2-c2ccccc2C)cs1	?	nt	-9%	-7	-8	-15%
O=C(N/N=C/c1c[nH]c2ccccc12)c1cc(Cl)ccc1O	1%	30%	-35%	45*	44*	-54%
O=C(COC(=O)c1cccs1)Nc1ccccc1	-14%	-8%	-3%	51*	109*	-8%
N/C(=N\OC(=O)COc1ccccc1Cl)c1ccccn1	37%	343%	-7%	45*	65*	-10%
O=C(COc1ccccc1)N(CCc1ccccc1)c1nc(-c2ccc(F)cc2)cs1	?	?	3%	-3	10	5%
Cc1ccc(C(=O)c2cc3ccccc3o2)cc1[N+](=O)[O-]	?	-21%	-1%	17	31	-1%
N=c1n(CCN2CCCC2)c2ccccc2n1CC(O)c1ccco1 (stereo unspecified)	15%	?	-25%	0	22	-4%
CC(C)(C)c1ccc(-c2noc(CCC(=O)N3CCOCC3)n2)cc1	8%	452%	-1%	26*	38	nt
Cc1ccc2c(c1)c1c3n2CC(=C2C(=O)OC(C)(C)OC2=O)NC3CCC1 (stereo unspecified)	0.19µM*	?	?	-1	28	-59%
CCCCC(=O)Nc1ccc(NC(=O)c2ccc([N+](=O)[O-])cc2Cl)cc1OC	5%	24%	0%	-2	-1	13%
CCOC(=O)Cc1csc(NC(=O)Nc2ccc(Cl)cc2)n1	?	?	-7%	2	19	-5%
CC(C)NC(=O)CSc1ccccc1C(=O)NNC(=O)Cn1ccc(C(F)(F)F)n1	2%	1%	-19%	nt	nt	nt
CN(C)c1ccc(-c2nc3ccc(Cl)cn3c2Nc2ccc3c(c2)OCCO3)cc1	nt	nt	20%	nt	nt	nt
CCC1=NN(C(=O)Cc2ccccc2)C(O)(c2ccncc2)C1 (stereo unspecified)	?	?	12%	-1	-7	4%
N#CC1=C(N)C(C#N)(C#N)C2(CCC3(CC2)OCCO3)C2CC3(CC=C12)OCCO3 (stereo unspecified)	-23%	?	?	-3	8	-11%
O=C(CSc1ccc2nnc(-c3ccncc3)n2n1)NCc1ccco1	-30%	nt	3.2µM*	9	20	-14%
CC(C)C[C@H](NC(=O)OC(C)(C)C)c1nnc(SCc2ccccc2)o1	nt	8.3µM*	-8%	0	37	-6%
COc1ccccc1N1CCN(CCCn2c(=S)[nH]c3ccccc3c2=O)CC1	21%	7.4µM*	-1%	1	-13	-3%
CCOC(=O)Nc1ccc2c(c1)N(C(=O)N(CC)CC)c1ccccc1CC2	?	12µM*	-1%	-5	-14	-42%
CCOC(=O)c1c(NC(=O)CN2CCCc3ccccc32)sc(C)c1CC	?	?	7%	6	19	-6%
COc1cccc(-n2c(=O)c3c4c(sc3n(Cc3ccccc3C#N)c2=O)CCCC4)c1	nt	nt	10%	nt	nt	nt
C/C(=N\NS(=O)(=O)c1ccc(C)c([N+](=O)[O-])c1)c1ccc2c(c1)OCO2	23%	6%	-21%	27*	19	nt
O=C(Nc1ccc2nn(-c3ccccc3)nc2c1)c1ccc(-c2cccc(Cl)c2)o1	nt	nt	8.9µM*	nt	nt	nt
SMILES	Pf growth 96h	Pf growth 48h	Sm TGR inh	CHX counter	Shiga toxin inh	NS1 function inh
CN(C(=O)COC(=O)c1cn(C)c2ccccc12)C1CCCCC1	-46%	-10%	-1%	nt	nt	nt
CC(OC(=O)c1cc(S(=O)(=O)N2CCOCC2)ccc1Br)C(=O)N1CCOCC1 (stereo unspecified)	?	?	-20%	nt	nt	nt
CC(C)c1nc2c(c(=O)c3ccccc3n2C)c(=O)n1CCc1ccccc1	4.7µM*	?	-9%	-2	-10	1%
CCOC(=O)C(=O)N(CC)C1CCS(=O)(=O)C1 (stereo unspecified)	45%	54%	-3%	8.9*	10	-2%
COc1ccc(C(=O)O/N=C(\N)c2cccc(C)c2)cc1OC	?	59%	4%	36*	45*	-73%
Cc1nc(NC(=O)CSc2nnc(C3CC3)n2C)sc1C	35%	34%	5%	12	24	9%
CCN1CCN(c2cc(C)c3cc(NC(=O)c4cncc(Br)c4)ccc3n2)CC1	1.9µM*	0.1µM*	4%	-7	-22	-9%
O=C(Nc1cccc(O)c1)c1ccc(S(=O)(=O)N2CCCCCC2)cc1	?	?	-4%	18*	52*	10%
Cc1ccc(NC(=O)c2snc3ccc(Cl)cc23)cc1C	0%	202%	1%	38*	32*	4%
Cc1ccc(-c2cc(N)n(-c3ccccc3)n2)cc1	138%	101%	2%	66*	80*	?
O=C(COc1ccccc1)Nc1ccc(Cl)cc1Cl	137%	118%	0%	53*	93*	-7%
CCOc1ccc(CNCc2cccnc2)cc1	?	11%	6%	-1	2	2%
N/C(=N\NC(=O)c1ccc(F)cc1)c1cc2ccccc2oc1=O	15%	26%	-3%	10	27	0%
Cc1ccc2[nH]c(=O)c(CN(Cc3ccccc3)Cc3nnnn3C3CCCC3)cc2c1	?	?	-4%	40*	92*	-41%
CNC(=O)CSc1nnnn1-c1cc(C)ccc1C	3%	-9%	6%	-1	-1	7%
CCOC(=O)c1ccccc1NC(=O)c1c(-c2ccccc2)noc1C	nt	nt	17%	nt	nt	nt
COc1ccc(-c2cc(=Nc3ccc(C)cc3)c3ccccc3o2)cc1	6.6µM*	?	9%	1	4	0%
O=C(Nc1ccc(OC(F)(F)F)cc1)C1=NCCN1	-9%	1%	6%	40*	38*	-1%
CCOC(=O)C1=C(COC(=O)CCc2ccc(CC)cc2)NC(=O)NC1C (stereo unspecified)	43%	-1%	-4%	nt	nt	nt
COc1ccc(CCNCc2cc3ccc(C)cc3[nH]c2=O)cc1OC	13µM*	17%	-13%	-4	-6	1%
C=CCn1c(CC(=O)OC)csc1=Nc1ccc(C(C)=O)cc1	?	34%	0%	33*	63*	-48%
O=c1oc2ccccc2c2c1C1O[C@](c3ccsc3)(Cc3c1ccc1ccccc31)O2	?	45%[5.75 µM]	8.9µM*	19*	i	12%
O=C1N(c2ccccc2)c2ccccc2C1(Cc1ccncc1)Cc1ccncc1	?	?	0%	-7	-7	-15%
COC(=O)C1=C(O)/C(=C\c2ccc(O)c(OC)c2)N=C1C	nt	1%	50µM*	-2	23	17%
COc1ccc(CCn2c(C3CCCCC3)nc3c(c(=O)c4ccccc4n3C)c2=O)cc1OC	4.7µM*	3.3µM*	0%	1	-6	-2%
COc1ccc(C(=O)N/N=C/c2ccc(SC)cc2)cc1	?	4%	-19%	19*	38	0%
